The supplement of paper PMC6555819

What was measured:
Assay in all cases: PBM binding z-score (relative to random genomic background probes); higher = stronger binding; sequences stand for … in GC…GCGATTGACAGCGTAGAATGAAGG
[1] = system: PPARg:RXRa DBDmut IVT, anti-RXR (DBD mutation: RXRa K156A/R161A, NR concentration 270 nM, RXRa partner concentration 90 nM)
In short: (§1)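 Each nuclear receptor dimer, without ligand, was incubated for 1 h on custom Agilent 4×180K protein-binding microarrays. Binding was detected with antibodies against each partner (one per run), and scanned fluorescence was regression-normalized. The binding z-scores are referenced to random human genomic background probes.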

[2] = system: PPARg:RXRa IVT, anti-PPARg (NR concentration 270 nM, RXRa partner concentration 90 nM)
In short: as §1

[3] = system: PPARg DBDmut:RXRa IVT, anti-PPARg (DBD mutation: PPARg1 K132A/R137A, NR concentration 270 nM, RXRa partner concentration 90 nM)
In short: as §1

[4] = system: PPARg DBDmut IVT, anti-PPARg (DBD mutation: PPARg1 K132A/R137A, NR concentration 270 nM)
In short: as §1

[5] = system: PPARg homodimer (NR concentration 180 nM)
In short: as §1

[6] = system: PXR:RXRa (NR concentration 270 nM, RXRa partner concentration 90 nM)
In short: as §1

[7] = system: PXR homodimer (NR concentration 270 nM)
In short: as §1

[8] = system: RARa:RXR (NR concentration 270 nM, RXRa partner concentration 90 nM)
In short: as §1

[9] = system: RARa homodimer (NR concentration 270 nM)
In short: as §1

[10] = system: RARb:RXRa (NR concentration 270 nM, RXRa partner concentration 90 nM)
In short: as §1

Row | Sequence | PBM binding z-score [1] | PBM binding z-score [2] | PBM binding z-score [3] | PBM binding z-score [4] | PBM binding z-score [5] | PBM binding z-score [6] | PBM binding z-score [7] | PBM binding z-score [8] | PBM binding z-score [9] | PBM binding z-score [10]
1 | TAGACTAGGTCATGCGGGCCAGTATAGTGTCGGC | 5.86 | 6.59 | 1.88 | 2.4 | 0.793 | 1.06 | -0.131 | 1.67 | -0.228 | 3.55
2 | CAAACTAGGTTAAGAGGTCAAAGTCCGCTTCCCG | 7.16 | 7.32 | 2.96 | 2.44 | 4.58 | 5.64 | 2.31 | 6.47 | 2.19 | 4.23
3 | CCTAGTTGGCCAGGAGGTCACACACCGGATATGA | 0.473 | 2.22 | 0.522 | -0.0399 | 2.61 | 4.27 | 1.23 | 4.66 | 1.39 | 3.41
4 | GCTGCTAGGTCAGGTTGGTTAGCTAACGGGTACG | 3.18 | 1.92 | -0.902 | -0.404 | 0.608 | 0.32 | -0.467 | 0.712 | -0.719 | 3.07
5 | AGTCAAAGTACAGGACGAGGTAACGTAAAGCACG | -0.428 | 0.795 | 0.576 | 0.384 | 0.381 | -0.161 | 0.4 | 0.278 | -0.0608 | 0.641
6 | TCGAGTAGGTTACCAATGGGGCATCCAGCTTTCT | 3.43 | 2.56 | -0.589 | -0.544 | -0.353 | -0.193 | -0.691 | 0.352 | -1.07 | 1.03
7 | GCTGGTAGGTCAACTGATGGTCAGCTAAAGCTCG | 5.49 | 5.82 | 0.658 | 0.562 | 3.06 | 2.3 | -0.226 | 3.53 | 1.16 | 4.29
8 | ATCTCAAGGTAAAGATAGTTCAGTGAATGCAAAT | 0.21 | 0.461 | 0.586 | 1.27 | 0.584 | 2 | 1.05 | 0.797 | 0.976 | 1.16
9 | ATATGTAGGTGAGCTGGGGTCATTCAGACTAGGC | 7.57 | 7.41 | 3.98 | 2.99 | 1.94 | 6.35 | 3.01 | 5.85 | 0.796 | 3.08
10 | TCTATTAGTTGATTCGGGCAACCGAAACAGCGGA | 1.91 | 0.598 | 0.957 | 0.979 | 0.106 | 0.3 | 0.223 | 0.414 | 0.742 | 0.671
11 | GCATATAGGTAATACAAGGTGAAAGCCCGATTGT | 4.04 | 3.27 | 1.21 | 0.358 | 0.757 | 0.437 | -0.12 | 0.973 | 0.0827 | 0.234
12 | CCGACTGGGGCAGAAAGGTGACCATACCATCCGG | 1.97 | 2.21 | -0.413 | -1.14 | 0.473 | -0.192 | -0.34 | 0.197 | -0.0337 | 1.19
13 | CCTTACGGGTCACGACGTTATAGCACGACGAGCG | 3.85 | 4.92 | 0.866 | 0.177 | 1.83 | 3.57 | 0.0826 | 4.61 | 1.39 | 4.34
14 | GCTTACGGGTCAATGGTTATAGCATGAATAGAAT | 3.66 | 3.16 | 0.504 | 0.889 | 1.06 | 2.21 | 0.167 | 3.03 | 0.149 | 3.43
15 | TGAAGGAGGTTATAAGATCAGGGAACGTTGCAAA | -0.131 | 0.876 | 0.728 | 0.392 | 0.374 | 0.292 | 0.19 | 0.993 | 0.904 | 0.905
16 | TAGCCTAGGTCATTGGCCAGTATACCACGCGAAC | 1.38 | 2.72 | 0.244 | -0.771 | 1.49 | 1.56 | -0.368 | 2.16 | -0.259 | 3.57
17 | AGAATGAGGTTACCAAAGATCAGGGTAACGCTTG | 4.2 | 3.74 | 1.58 | 0.777 | 1.01 | 1.83 | -0.213 | 2.59 | -0.485 | 2.2
18 | CGTCAAAGTTGAACTAAGGTAACGTAAAGCACGC | 0.422 | 1.2 | 1.41 | 0.838 | 0.99 | 2.35 | 0.717 | 2.08 | 0.0339 | 2.17
19 | TCATATAGGTAAATGGTGAAAGTCGGTGTGGTAA | 3.92 | 2.4 | 0.569 | 0.625 | 1.49 | 0.445 | 0.609 | 0.554 | 1.52 | 0.243
20 | CCTACAGGGCCATTCAGAGGTCATTGATCATATG | 0.235 | 0.996 | -0.322 | -0.38 | 1.96 | 5.17 | 2.91 | 5.04 | 0.639 | 3.47
21 | ATCTCTAGGTAAAGTTTAGTGAAAGATCGATAGA | 2.35 | 1.77 | 1.78 | 1.51 | 0.509 | 0.187 | 0.339 | -0.0938 | 1.15 | 0.584
22 | CTCGAAAGGTCGTGCTCAGGTGAGGATACCAAAC | 0.783 | 1.73 | -0.368 | 0.176 | 1.74 | 3.15 | 0.182 | 3.92 | 0.325 | 3.94
23 | GCAACTGGGGCATCAGCAGGTTACCATAACTTAA | 5.86 | 5.15 | -0.129 | 0.0733 | 0.577 | 0.0192 | -0.0956 | 0.138 | -0.393 | 0.963
